In PubChem BioAssay AID463212 (Sanford-Burnham Center for Chemical Genomics, 2010) one finds inhibition data, which are given here for 61 molecules.

In all, about 330,000 compounds went through this assay and about 4,400 (1.3%) were called active.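 How the source made its calls: active means growth inhibition of the mutant yeast at or above 50%; inactive means the rest.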 The entries come from a sample that favours actives as a whole.

A word on the inhibition: it is the relative decrease from the control value, in per cent.

The assay can be described thus: growth inhibitors of tim23-1 mutant yeast, primary screen, luminescence, uHTS (AID 463212).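 Further: temperature-sensitive mutant grown at 25 °C; plate controls were DMSO-treated mutant yeast for no effect and medium wells lacking yeast for full effect.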 The conditions noted are these: S. cerevisiae tim23-1 growth, BacTiter-Glo luminescence, 24 h; at 20 µM; active compounds read high.
Consider `Clc1ccc(-c2nnc(-c3ccccc3)nc2N2CCSCC2)cc1`, for which the inhibition was 45.4% (inactive). `Cc1ccc(N2C(=O)CC(Sc3ncn[nH]3)C2=O)cc1` (stereo unspecified): the inhibition is -0.146% (inactive). Under `COc1ccc2[nH]c(C(=O)N/N=C/c3cc(OC)c(OC)c(OC)c3)cc2c1` stands 20.6% (inactive). The result for `Cc1ccc(S(=O)(=O)N2CCC(C(=O)OCC(=O)N3CC(=O)Nc4ccccc43)CC2)cc1` reads 14.9% (inactive); that for `Cc1ccc(NC(=O)Cn2c(=O)n(CCC(=O)NC3CCN(Cc4ccccc4)CC3)c(=O)c3ccccc32)cc1`, -1.05% (inactive); that for `Cc1nn(Cc2ccc(Cl)c(Cl)c2)c(C)c1NC(=O)c1cc(C2CC2)on1`, 56.6% (active). Consider `CC(C)Cn1c(N)c(C(=O)NCc2cccs2)c2nc3ccccc3nc21`, for which the inhibition is 59.9% (active). Under `CCSC1(SCC)N=C(N)C2(C#N)C(c3ccccc3)NC(C)=CC12C#N` (stereo unspecified) stands 9.77% (inactive).

`CCOc1cc(/C=C2\SC(N3CCCC(C)C3)=NC2=O)ccc1O` (stereo unspecified): the inhibition was 51.4% (active). Under `O=C(Nc1nn(Cc2ccccc2F)cc1Br)c1cccs1` stands 17.3% (inactive). The result for `COc1cccc(N2C(=O)CN(Cc3ccccc3)C2=S)c1` reads 44.3% (inactive); that for `COC(=O)CNS(=O)(=O)c1ccc(Cc2ccc(S(=O)(=O)NCC(=O)OC)cc2)cc1`, 31.2% (inactive); that for `COC(=O)C(C)NC(=O)COc1ccc2ccccc2c1` (stereo unspecified), 7.67% (inactive). Under `O=c1c2cc(Br)ccc2nc(-c2cccc(Cl)c2)n1O` stands 65.8% (active); under `COc1cc(NC(=O)c2ccc3c(c2)OCO3)ccc1NC(=O)c1cccs1`, -5.22% (inactive); under `CC(CC(=O)N1CCN(S(=O)(=O)c2ccccc2)CC1)n1cncn1` (stereo unspecified), 7.53% (inactive). `C=CCn1c(Cn2nnc3ccccc32)nnc1SCC(=O)N/N=C/c1cc(Br)cc(OC)c1O`: the inhibition is 7.67% (inactive).

In the case of `N/C(Cc1ccc([N+](=O)[O-])cc1)=N\OC(=O)C1CCCCC1`, the inhibition was 58.8% (active). Under `Cc1cccc(C)c1NC(=O)CSc1nnc(-c2ccccc2)n1Cc1ccc2c(c1)OCO2` stands 3.97% (inactive); under `O=C(Nc1ccncc1)c1ccc(Cl)c([N+](=O)[O-])c1`, -42.5% (inactive).

For `O=C(c1ccccc1)c1cccn1CC(=O)N1CCN(c2ccc(F)cc2)CC1`, the inhibition is 17.4% (inactive).

Regarding `CC(=O)N1c2ccc(S(=O)(=O)N3CCCC(C(=O)Nc4cccc(F)c4)C3)cc2CC1C` (stereo unspecified), the inhibition was 19.4% (inactive). The result for `Cn1c2ccccc2c2c(C(=O)N3CCN(c4ccc(F)cc4)CC3)cn(C3CCCC3)c(=O)c21` reads 31.3% (inactive); that for `Cc1c(CN2CCC(n3nccc3NC(=O)CCc3ccccc3)CC2)cnn1C`, 3.04% (inactive). Regarding `C/C(N)=C(/C#N)C(=O)COC(=O)c1cc(-c2ccc(C)cc2)nc2ccccc12`, the inhibition was 3.42% (inactive). With `Cc1ccc(CS(=O)(=O)c2ncc(Cl)c(C(=O)Nc3nnc(C)s3)n2)cc1`, the inhibition was 18.2% (inactive). For `CCOc1cc(/C=C2\SC(N3CCCCC3)=NC2=O)ccc1O`, the inhibition was 38.3% (inactive). The result for `CCOC(=O)C1=C(C)N=c2s/c(=C\C(=O)OC)c(=O)n2C1c1ccc(OC)cc1` (stereo unspecified) reads 52.3% (active); that for `COc1ccc(S(=O)(=O)N2CCOCC2)cc1NC(=O)CSc1cc(C)ccc1C`, 7.5% (inactive). The result for `CCOC(=O)N/N=C/c1cccnc1` reads 4.17% (inactive). Under `CC(=O)COc1ccc2c(-c3ccccc3)cc(=O)oc2c1` stands -1.93% (inactive). As to `CN1CN(C)c2ccc([N+](=O)[O-])c3cccc1c23`, the inhibition is 9.47% (inactive).

On to `COC(=O)c1sccc1NC(=O)COc1ccc(Cl)cc1`, for which the inhibition is 6.02% (inactive). Under `O=C(NOCc1ccccc1)c1cccc([N+](=O)[O-])c1` stands 40.8% (inactive); under `Cc1ccc(OC(=O)c2cncc(Br)c2)c(C)c1`, 14.1% (inactive); under `CN(C)c1ccc(N/C=C/C(=O)C(F)(F)F)cc1`, 6.08% (inactive). The result for `CCc1ccc(C(=O)NC(=S)Nc2ccccc2N2CCOCC2)cc1` reads 53.9% (active); that for `Cc1cc(/C=C(/C#N)C(=O)Nc2ccc(Cl)cc2)c(C)n1-c1cccnc1`, 5.94% (inactive); that for `Cc1ccc(N=Cc2c(O)cc(C)oc2=O)c(C)c1`, 96.2% (active). As for `CN(Cc1ccccc1)C(=O)COC(=O)c1ccccc1Nc1ccccc1`, the inhibition is 42% (inactive). `COc1ccc(C(=O)Nc2cccc(NC(=O)c3ccc(OC)cc3OC)n2)c(OC)c1`: the inhibition was -26.2% (inactive). Under `O=C(C[C@H]1C(=O)N(c2ccc(F)c(F)c2)C[C@@H]1Cc1ccccc1)Nc1ccccc1` stands 13.5% (inactive); under `CCC1(CC)NC(=O)N(Cc2nc3ccccc3s2)C1=O`, 21.9% (inactive).

For `CC[C@@H]1Cc2cc(O)ccc2C2=C1c1ccc(O)cc1C[C@H]2CC`, the inhibition was -6.54% (inactive).

For the molecule `CC(Sc1nc2cc(Cl)ccc2s1)C(=O)Nc1ccc2c(c1)OCO2` (stereo unspecified), the inhibition is 32% (inactive). Under `CN1C(=O)/C(=C\c2cc(Br)cs2)c2ccccc21` stands 24.9% (inactive); under `Cc1cccc(N(C)C(=O)c2cc3c(=O)[nH]c4ccc(C)cc4c3s2)c1`, 6.52% (inactive); under `COc1cc(SC)ccc1C(=O)Nc1nc(C)cs1`, 51.1% (active).

Turning to `CCc1noc(C)c1C(=O)N1CCCC(N2CCN(c3ccc(F)cc3)CC2)C1` (stereo unspecified), the inhibition is -9.74% (inactive). As to `COc1ccccc1C(C)NC(=O)Cc1ccsc1` (stereo unspecified), the inhibition is -5.87% (inactive). Take `COCC(C)OC(=O)c1c(N)n(CCCN2CCOCC2)c2nc3ccccc3nc12` (stereo unspecified): the inhibition was 5.92% (inactive).

For the molecule `CCc1nnc(NS(=O)(=O)c2ccc(NC(=S)NC(=O)c3cccs3)cc2)s1`, the inhibition is 18.7% (inactive). The result for `CN(C)S(=O)(=O)N1CCN(c2ccc([N+](=O)[O-])cc2)CC1` reads 9.07% (inactive); that for `Cc1cccc(-c2nc(Nc3ccc(O)cc3)c3ccccc3n2)c1`, 62.7% (active); that for `COc1ccc(N(CC(=O)Nc2ccc(C)cc2C)S(=O)(=O)c2ccccc2[N+](=O)[O-])c(OC)c1`, 19.7% (inactive). The result for `O=S(=O)(Nc1nccs1)c1ccc2c(c1)OCCO2` reads 12.7% (inactive); that for `COc1ccc(C(=O)COC(=O)c2ccc3ccccc3n2)cc1`, 40.7% (inactive). Under `Cc1nn(CC(=O)NCc2ccccn2)c(C)c1[N+](=O)[O-]` stands 24.7% (inactive); under `O=C(Nc1ccccc1)c1cc2ccccc2[nH]1`, -6.12% (inactive). Consider `COC(=O)c1cn(C)c2ccc(S(=O)(=O)N3CC(C)CC(C)C3)cc2c1=O` (stereo unspecified), for which the inhibition was 17.1% (inactive). Under `O=C(Oc1c(-c2ccco2)oc2ccccc2c1=O)c1cccnc1` stands 51.2% (active).
